Source: PubChem (National Center for Advancing Translational Sciences (NCATS))
In the library only some 3.6% were active in any assay of this set; here they are far more common.
LDHA inh – qHTS assay for inhibitors of human lactate dehydrogenase | purified LDHA, NADH/diaphorase-resazurin fluorescence; active compounds read low | activity change, % (values are at about 110 or 230 µM) | hit rate 0.15% among 480,000; in the data active means activity change below about -30%
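Human LDH5 (2 nM) was incubated with 0.06 mM NADH and 0.2 mM pyruvate for 5 min at room temperature in Tris pH 7.4. Remaining NADH was coupled through diaphorase/resazurin, and resorufin fluorescence was read at 0 and 20 min.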
D1 ag – Allosteric Agonists of the Human D1 Dopamine Receptor: qHTS; AID 504660, 2011; activation, % at 2 µM; HEK293 T-REx D1 cells, calcium flux, agonist mode; hit rate 1% among 360,000
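Inducible HEK293 T-REx D1 cells, force-coupled to calcium signalling, were plated at 4000 cells/well with tetracycline and held overnight at 30 C. After no-wash calcium dye loading, compound-evoked calcium rise over 180 s flagged agonists.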
TRHR ag – qHTS for Small Molecule Agonists and Allosteric Enhancers of Human TRH Receptor: Primary Screen for Agonists; Thyrotropin-releasing hormone receptor (Homo sapiens), P34981; TRHR cells, calcium flux fluo-8, FDSS agonist mode; activation, % at 2 µM; hit rate 0.18% among 360,000
Target sequence (P34981 whole entry, looked up): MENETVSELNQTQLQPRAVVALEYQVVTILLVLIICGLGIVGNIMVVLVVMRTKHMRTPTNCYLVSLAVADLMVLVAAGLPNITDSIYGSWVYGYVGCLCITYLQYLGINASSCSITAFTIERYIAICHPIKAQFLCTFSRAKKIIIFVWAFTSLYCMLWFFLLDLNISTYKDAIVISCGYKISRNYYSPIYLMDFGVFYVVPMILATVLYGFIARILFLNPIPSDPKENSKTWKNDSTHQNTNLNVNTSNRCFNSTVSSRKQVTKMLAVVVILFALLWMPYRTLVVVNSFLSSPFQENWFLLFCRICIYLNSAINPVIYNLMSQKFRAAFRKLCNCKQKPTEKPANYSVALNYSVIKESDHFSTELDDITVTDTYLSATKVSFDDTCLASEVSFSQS
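TRHR-expressing cells, plated overnight in medium with 10% serum, were loaded with fluo-8 calcium dye at room temperature. After a 10 s baseline, library compound was pin-added and calcium release was recorded kinetically (ex 480/em 530) as agonist response.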
D1 PAM – Potentiators of Human D1 Dopamine Receptor: qHTS; hit rate 0.036% among 360,000; potentiation, % at 10 µM; AID 504651, 2011; HEK293 TREx D1 cells, calcium flux, dopamine EC20 potentiation; D(1A) dopamine receptor (Homo sapiens), P21728; in the data active means potentiation above about 30%
D1 antagonist – Antagonist of Human D 1 Dopamine Receptor: qHTS | D(1A) dopamine receptor (Homo sapiens), P21728 | hit rate 3.2% among 360,000 | activity change, negative = inhibition, % at 10 µM | HEK293 TREx D1 cells, calcium flux, dopamine EC80; active compounds read low; in the data active means activity change below about -30%
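HEK293 T-REx cells expressing inducible, force-coupled D1 receptor; no-wash Ca dye, 30–90 min RT. Cmpd → 180 s read at 1 Hz → EC80 DA → 180 s read.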
TRHR PAM – qHTS for Small Molecule Agonists and Allosteric Enhancers of Human TRH Receptor: Primary Screen for Enhancers; Thyrotropin-releasing hormone receptor (Homo sapiens), P34981; TRHR cells, fluo-8 calcium fluorescence, EC20 TRH enhancement; enhancement, % at 2 µM; hit rate 0.66% among 360,000; AID 493056, 2011; in the data active means enhancement above about 30%
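TRHR-expressing cells loaded with fluo-8 calcium dye were read kinetically (ex 480/em 530) during compound addition, then stimulated with an EC20 of TRH (10 nM final). Enhancement of the Gq-mediated intracellular calcium response was scored.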
Numbers stand for hits. Unless noted, no stated cut-off is given here; in the data, active means activation above about 30%; inactive means the rest.

What do the screens show for `N=c1c(C(=O)NCC2CCCO2)cc2c(=O)n3ccccc3nc2n1Cc1ccccc1Cl` (stereo unspecified)?
LDHA inh: inactive; D1 ag: inactive; TRHR ag: inactive; D1 PAM: inactive; D1 antagonist: -39; TRHR PAM: inactive

Results for Cc1nn(C)c(=O)c(N)c1-c1cc(-c2ccc(Cl)c(Cl)c2)n[nH]1 ?
LDHA inh: inactive; D1 ag: inactive; TRHR ag: inactive; D1 PAM: inactive; D1 antagonist: -47; TRHR PAM: inactive

How did COc1cc(/C=C2/SC(=NCc3ccccc3)N(Cc3ccccc3)C2=O)ccc1O do in these assays?
LDHA inh: inactive; D1 ag: inactive; TRHR ag: inactive; D1 PAM: inactive; D1 antagonist: inactive; TRHR PAM: inactive

Results for O=C(O)C1(c2cccc(Br)c2)CCC1 ?
LDHA inh: inactive

How did COc1ccc(OC)c(C2=NS(=O)(=O)N(C)C(C(=O)N3CCN(C)CC3)=C2)c1 do in these assays?
LDHA inh: inactive

Results for Nc1c(C(=O)Nc2ccc(Cl)cc2F)sc2nc(-c3cccs3)ccc12 ?
LDHA inh: inactive; D1 ag: inactive; TRHR ag: inactive; D1 PAM: inactive; D1 antagonist: -37.7; TRHR PAM: inactive

Results for Cc1nc2cc(NC(=O)C(C)(C)Oc3ccc(Cl)cc3)ccc2o1 ?
LDHA inh: inactive

What do the screens show for `CCN(CCCNC(=O)c1cc(Nc2ccccc2OC)nc2ccccc12)c1cccc(C)c1`?
LDHA inh: inactive; D1 ag: inactive; TRHR ag: inactive; D1 PAM: inactive; D1 antagonist: -35; TRHR PAM: inactive

What do the screens show for `Cc1cc(Cl)c(S(=O)(=O)Nc2ccc3c(c2)OCO3)cc1OCC(=O)NC1CCCCC1`?
LDHA inh: inactive; D1 ag: inactive; TRHR ag: inactive; D1 PAM: inactive; D1 antagonist: inactive; TRHR PAM: inactive

Results for O=C(CCCN1C(=O)c2ccccc2C1=O)Oc1ccc(F)cc1 ?
LDHA inh: inactive; D1 ag: inactive; TRHR ag: inactive; D1 PAM: inactive; D1 antagonist: -31.8; TRHR PAM: inactive

How did CCN1/C(=C/C=C/c2oc3ccc(-c4ccccc4)cc3[n+]2CC)Oc2ccc(-c3ccccc3)cc21 do in these assays?
LDHA inh: inactive; D1 ag: 547; TRHR ag: 317; D1 PAM: inactive; D1 antagonist: -84; TRHR PAM: inactive

Results for O=C(COc1ccccc1)Nc1ccc(Cl)c(-c2nc3ncccc3o2)c1 ?
LDHA inh: inactive; D1 ag: inactive; TRHR ag: inactive; D1 PAM: inactive; D1 antagonist: -44; TRHR PAM: inactive

What do the screens show for `Cc1ccc(NC(=O)CNCCCN2CCOCC2)cc1S(=O)(=O)N1CCCCC1`?
LDHA inh: -33; D1 ag: inactive; TRHR ag: inactive; D1 PAM: inactive; D1 antagonist: inactive; TRHR PAM: inactive

How did COc1cccc(-n2c(C)c(C)c3c2ncn2nc(-c4cccs4)nc32)c1 do in these assays?
LDHA inh: -36

How did CCCN(CCC)CCNS(=O)(=O)c1ccc2c(c1)oc(=O)n2C do in these assays?
LDHA inh: inactive; D1 ag: inactive; TRHR ag: inactive; D1 PAM: inactive; D1 antagonist: inactive; TRHR PAM: inactive

How did CC(C)NC[C@@H](O)c1ccc(O)c(O)c1 do in these assays?
LDHA inh: inactive; D1 ag: inactive; TRHR ag: inactive; D1 PAM: inactive; D1 antagonist: -32; TRHR PAM: inactive

Results for CC(C)CNC(=O)C1CCN(C(=O)C(C)(C)C)CC1 ?
LDHA inh: inactive

What do the screens show for `O=C(Nc1ccc(C(=O)NCCCN2CCN(c3ccccc3)CC2)cc1)C1=CSCCO1`?
LDHA inh: inactive; D1 ag: 36; TRHR ag: inactive; D1 PAM: inactive; D1 antagonist: -39; TRHR PAM: inactive

How did CCCNC(=O)NC(=O)CSc1nc(-c2ccco2)nc2ccccc12 do in these assays?
LDHA inh: inactive

What do the screens show for `Cc1ccc(NC2=NC3(CCCC3)N=C(N)N2)c(C)c1`?
LDHA inh: inactive; D1 ag: inactive; TRHR ag: inactive; D1 PAM: inactive; D1 antagonist: -37; TRHR PAM: inactive
